Results from the supplement of paper PMC11732987, “Enantioselective OTUD7B fragment discovery through chemoproteomics screening and high-throughput optimisation” (Communications Chemistry, 2025).

Tests used:
Assay in all cases: log2 ratio of Biotin-Ahx-Ub-VS probe labelling (fragment/DMSO); higher = less target engagement (more negative = stronger competition), active = hit call of the paper (q ≤ 0.05, log2 ratio ≤ -1)
Settings in all cases: compound concentration: 200 uM; treatment time: 3 h
USP42 = target: T1, USP42 (UniProt Q9H9J4)
T1 sequence (whole entry): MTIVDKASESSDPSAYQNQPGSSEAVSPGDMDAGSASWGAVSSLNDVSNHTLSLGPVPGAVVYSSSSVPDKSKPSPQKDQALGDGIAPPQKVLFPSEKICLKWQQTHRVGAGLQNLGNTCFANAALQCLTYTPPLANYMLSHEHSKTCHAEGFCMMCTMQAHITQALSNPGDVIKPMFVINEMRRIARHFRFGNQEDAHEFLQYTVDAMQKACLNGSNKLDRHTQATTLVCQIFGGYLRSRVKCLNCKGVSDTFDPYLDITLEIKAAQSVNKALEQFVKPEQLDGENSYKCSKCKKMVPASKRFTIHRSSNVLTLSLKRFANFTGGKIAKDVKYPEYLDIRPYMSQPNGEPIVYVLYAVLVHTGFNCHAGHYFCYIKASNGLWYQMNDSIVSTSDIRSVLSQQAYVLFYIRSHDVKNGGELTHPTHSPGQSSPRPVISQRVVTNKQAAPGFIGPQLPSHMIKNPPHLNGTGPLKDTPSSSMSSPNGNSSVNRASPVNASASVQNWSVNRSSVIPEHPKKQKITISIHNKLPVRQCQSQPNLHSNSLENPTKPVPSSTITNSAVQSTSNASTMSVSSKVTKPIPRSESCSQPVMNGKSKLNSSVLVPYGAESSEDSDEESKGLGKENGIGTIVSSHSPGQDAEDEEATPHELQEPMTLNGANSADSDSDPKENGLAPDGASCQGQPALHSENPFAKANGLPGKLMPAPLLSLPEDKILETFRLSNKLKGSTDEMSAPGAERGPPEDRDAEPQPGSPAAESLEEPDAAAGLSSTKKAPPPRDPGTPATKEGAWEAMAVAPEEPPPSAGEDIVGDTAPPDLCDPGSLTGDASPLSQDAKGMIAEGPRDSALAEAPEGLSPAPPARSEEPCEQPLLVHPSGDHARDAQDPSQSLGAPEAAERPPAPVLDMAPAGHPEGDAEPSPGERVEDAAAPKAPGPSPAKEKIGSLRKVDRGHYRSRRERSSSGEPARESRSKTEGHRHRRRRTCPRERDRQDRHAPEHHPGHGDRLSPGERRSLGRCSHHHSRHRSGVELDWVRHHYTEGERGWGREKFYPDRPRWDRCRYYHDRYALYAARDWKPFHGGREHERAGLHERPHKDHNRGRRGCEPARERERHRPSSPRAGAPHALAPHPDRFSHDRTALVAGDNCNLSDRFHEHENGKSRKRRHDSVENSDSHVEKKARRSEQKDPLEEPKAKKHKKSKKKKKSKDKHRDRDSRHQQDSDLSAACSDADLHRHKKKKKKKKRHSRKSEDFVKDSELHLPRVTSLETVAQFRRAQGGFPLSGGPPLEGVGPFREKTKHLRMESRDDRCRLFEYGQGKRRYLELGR
How it was run: (§1)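 HEK293T lysate in Tris/CHAPS/IGEPAL buffer with protease inhibitors (495 µg per sample) was given fragment at 200 µM or vehicle for 3 h, in triplicate. It then received Biotin-Ahx-Ub-VS at 0.5 µM final for 1 h. Labelled DUBs were NeutrAvidin-enriched, digested with LysC and trypsin, and run by diaPASEF LC-MS/MS. Values are average log2 fragment/vehicle ratios by unpaired t-test on global-median-normalised Spectronaut quantities of proteins with ≥2 unique peptides.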

USP46 = USP46 (UniProt P62068)
How it was run: as §1

USP47 = target: T2, USP47 (UniProt Q96K76)
T2 sequence (whole entry): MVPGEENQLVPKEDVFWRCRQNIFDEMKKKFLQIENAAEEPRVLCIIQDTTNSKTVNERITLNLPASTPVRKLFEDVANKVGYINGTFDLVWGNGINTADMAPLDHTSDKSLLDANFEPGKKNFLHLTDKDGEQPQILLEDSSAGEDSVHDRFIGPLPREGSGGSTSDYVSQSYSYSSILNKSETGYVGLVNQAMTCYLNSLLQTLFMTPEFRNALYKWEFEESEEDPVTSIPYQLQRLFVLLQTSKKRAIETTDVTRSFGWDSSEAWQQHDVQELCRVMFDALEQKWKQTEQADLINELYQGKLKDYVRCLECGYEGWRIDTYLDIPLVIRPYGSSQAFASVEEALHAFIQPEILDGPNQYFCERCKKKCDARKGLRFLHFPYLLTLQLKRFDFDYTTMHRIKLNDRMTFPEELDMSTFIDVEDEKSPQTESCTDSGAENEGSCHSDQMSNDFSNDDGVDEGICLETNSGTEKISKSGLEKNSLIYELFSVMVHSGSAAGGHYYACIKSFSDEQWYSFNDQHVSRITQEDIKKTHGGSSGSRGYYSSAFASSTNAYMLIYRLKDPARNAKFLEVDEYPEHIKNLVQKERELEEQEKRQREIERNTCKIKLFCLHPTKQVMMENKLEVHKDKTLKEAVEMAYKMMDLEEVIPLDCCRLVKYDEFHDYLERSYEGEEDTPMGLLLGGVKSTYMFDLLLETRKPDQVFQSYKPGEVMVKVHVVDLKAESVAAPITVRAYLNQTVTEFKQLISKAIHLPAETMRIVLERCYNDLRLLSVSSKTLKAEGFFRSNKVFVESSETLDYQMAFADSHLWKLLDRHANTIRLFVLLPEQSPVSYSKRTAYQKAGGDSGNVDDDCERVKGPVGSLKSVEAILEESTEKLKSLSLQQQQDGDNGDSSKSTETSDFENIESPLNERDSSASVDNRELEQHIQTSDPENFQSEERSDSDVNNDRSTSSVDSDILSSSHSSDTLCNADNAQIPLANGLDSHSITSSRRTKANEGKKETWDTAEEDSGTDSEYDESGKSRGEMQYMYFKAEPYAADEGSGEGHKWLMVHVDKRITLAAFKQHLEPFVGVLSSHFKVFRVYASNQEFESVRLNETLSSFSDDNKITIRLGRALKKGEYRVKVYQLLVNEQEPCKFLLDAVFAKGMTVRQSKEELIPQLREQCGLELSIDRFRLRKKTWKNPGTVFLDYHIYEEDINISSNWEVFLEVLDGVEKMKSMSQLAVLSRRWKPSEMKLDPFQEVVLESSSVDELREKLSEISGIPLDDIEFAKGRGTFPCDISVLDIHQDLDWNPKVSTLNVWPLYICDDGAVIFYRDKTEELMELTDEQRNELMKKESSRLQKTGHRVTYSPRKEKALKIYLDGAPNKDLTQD
How it was run: as §1

USP48 = target: T3, USP48 (UniProt Q86UV5)
T3 sequence (whole entry): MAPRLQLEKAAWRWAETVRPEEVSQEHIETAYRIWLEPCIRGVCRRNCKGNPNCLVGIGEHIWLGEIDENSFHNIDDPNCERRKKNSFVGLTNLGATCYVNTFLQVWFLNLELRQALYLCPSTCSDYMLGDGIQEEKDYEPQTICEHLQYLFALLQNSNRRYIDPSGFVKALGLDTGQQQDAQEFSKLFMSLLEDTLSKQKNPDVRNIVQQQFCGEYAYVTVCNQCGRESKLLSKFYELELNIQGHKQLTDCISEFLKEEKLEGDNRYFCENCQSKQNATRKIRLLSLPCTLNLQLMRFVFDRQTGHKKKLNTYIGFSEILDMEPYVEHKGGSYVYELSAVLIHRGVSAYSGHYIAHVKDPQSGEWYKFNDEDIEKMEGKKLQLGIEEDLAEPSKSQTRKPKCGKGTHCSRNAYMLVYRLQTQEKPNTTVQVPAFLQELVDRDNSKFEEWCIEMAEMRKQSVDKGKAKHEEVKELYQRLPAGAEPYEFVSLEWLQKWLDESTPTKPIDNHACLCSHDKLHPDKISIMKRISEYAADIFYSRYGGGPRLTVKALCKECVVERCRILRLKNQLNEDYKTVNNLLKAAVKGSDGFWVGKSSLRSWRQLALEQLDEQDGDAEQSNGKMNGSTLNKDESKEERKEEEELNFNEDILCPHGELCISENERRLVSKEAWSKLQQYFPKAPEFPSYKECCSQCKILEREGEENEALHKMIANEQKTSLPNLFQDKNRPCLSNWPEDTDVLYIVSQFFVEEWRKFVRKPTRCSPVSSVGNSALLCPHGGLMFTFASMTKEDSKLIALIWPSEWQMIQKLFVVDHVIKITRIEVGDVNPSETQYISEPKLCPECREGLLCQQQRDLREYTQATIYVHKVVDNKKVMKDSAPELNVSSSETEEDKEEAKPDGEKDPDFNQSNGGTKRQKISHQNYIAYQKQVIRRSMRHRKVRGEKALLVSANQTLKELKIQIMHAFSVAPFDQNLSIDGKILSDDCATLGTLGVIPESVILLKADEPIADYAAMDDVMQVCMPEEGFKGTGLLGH
How it was run: as §1

USP5 = target: T4, USP5 (UniProt P45974)
T4 sequence (whole entry): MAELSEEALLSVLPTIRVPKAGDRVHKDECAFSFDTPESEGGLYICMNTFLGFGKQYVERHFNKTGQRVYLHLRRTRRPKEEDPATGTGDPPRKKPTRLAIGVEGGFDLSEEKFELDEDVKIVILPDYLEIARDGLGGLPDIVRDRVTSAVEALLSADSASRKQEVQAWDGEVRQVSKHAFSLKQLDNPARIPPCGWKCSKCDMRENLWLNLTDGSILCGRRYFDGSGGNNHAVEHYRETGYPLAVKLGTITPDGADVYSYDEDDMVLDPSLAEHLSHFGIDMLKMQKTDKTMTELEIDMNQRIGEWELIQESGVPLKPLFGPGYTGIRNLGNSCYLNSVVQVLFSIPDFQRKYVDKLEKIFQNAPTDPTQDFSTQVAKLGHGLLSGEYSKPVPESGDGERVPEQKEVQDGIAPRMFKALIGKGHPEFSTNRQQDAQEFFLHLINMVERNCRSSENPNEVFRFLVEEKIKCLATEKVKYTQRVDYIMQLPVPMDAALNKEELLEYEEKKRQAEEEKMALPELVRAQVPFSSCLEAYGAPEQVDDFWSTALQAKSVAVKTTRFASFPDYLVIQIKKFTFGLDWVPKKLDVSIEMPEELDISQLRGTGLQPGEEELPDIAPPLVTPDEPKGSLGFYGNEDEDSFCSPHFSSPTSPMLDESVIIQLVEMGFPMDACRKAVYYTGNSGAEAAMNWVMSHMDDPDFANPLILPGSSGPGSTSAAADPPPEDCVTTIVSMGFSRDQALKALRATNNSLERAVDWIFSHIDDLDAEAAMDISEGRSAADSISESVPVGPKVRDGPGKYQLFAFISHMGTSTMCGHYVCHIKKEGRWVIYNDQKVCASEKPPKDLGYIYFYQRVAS
How it was run: as §1

USP54 = USP54 (UniProt Q70EL1)
How it was run: as §1

USP7 = USP7 (UniProt Q93009)
How it was run: as §1

USP8 = target: T5, USP8 (UniProt P40818)
T5 sequence (whole entry): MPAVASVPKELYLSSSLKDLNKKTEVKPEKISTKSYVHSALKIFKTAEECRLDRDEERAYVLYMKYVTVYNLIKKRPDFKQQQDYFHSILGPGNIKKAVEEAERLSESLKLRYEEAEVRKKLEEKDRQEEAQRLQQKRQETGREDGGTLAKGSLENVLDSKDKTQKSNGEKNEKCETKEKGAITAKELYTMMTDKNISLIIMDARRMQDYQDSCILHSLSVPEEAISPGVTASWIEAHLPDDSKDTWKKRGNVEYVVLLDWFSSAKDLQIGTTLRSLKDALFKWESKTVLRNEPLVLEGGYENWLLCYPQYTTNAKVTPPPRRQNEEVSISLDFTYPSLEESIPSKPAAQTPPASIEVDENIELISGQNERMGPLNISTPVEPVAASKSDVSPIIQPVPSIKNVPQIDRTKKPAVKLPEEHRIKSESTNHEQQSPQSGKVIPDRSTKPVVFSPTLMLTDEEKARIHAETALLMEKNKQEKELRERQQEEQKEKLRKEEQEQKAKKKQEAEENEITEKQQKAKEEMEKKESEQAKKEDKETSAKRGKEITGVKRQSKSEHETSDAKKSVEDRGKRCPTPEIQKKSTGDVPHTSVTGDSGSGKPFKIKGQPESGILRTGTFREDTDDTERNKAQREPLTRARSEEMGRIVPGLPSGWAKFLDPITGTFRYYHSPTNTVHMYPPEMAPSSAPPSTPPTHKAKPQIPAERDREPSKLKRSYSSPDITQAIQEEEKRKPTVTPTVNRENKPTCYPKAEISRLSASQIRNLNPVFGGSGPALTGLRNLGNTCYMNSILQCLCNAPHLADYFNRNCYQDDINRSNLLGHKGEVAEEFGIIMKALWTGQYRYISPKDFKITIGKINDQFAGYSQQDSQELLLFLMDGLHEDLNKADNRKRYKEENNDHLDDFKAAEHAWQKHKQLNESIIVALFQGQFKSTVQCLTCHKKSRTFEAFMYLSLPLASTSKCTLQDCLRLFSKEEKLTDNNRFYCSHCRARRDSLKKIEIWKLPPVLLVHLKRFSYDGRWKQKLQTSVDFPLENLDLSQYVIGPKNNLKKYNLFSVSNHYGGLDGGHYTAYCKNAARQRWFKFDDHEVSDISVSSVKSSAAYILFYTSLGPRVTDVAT
How it was run: as §1

Measured: log2 ratio of Biotin-Ahx-Ub-VS probe labelling

Chain of USP54 (Q70EL1 whole entry): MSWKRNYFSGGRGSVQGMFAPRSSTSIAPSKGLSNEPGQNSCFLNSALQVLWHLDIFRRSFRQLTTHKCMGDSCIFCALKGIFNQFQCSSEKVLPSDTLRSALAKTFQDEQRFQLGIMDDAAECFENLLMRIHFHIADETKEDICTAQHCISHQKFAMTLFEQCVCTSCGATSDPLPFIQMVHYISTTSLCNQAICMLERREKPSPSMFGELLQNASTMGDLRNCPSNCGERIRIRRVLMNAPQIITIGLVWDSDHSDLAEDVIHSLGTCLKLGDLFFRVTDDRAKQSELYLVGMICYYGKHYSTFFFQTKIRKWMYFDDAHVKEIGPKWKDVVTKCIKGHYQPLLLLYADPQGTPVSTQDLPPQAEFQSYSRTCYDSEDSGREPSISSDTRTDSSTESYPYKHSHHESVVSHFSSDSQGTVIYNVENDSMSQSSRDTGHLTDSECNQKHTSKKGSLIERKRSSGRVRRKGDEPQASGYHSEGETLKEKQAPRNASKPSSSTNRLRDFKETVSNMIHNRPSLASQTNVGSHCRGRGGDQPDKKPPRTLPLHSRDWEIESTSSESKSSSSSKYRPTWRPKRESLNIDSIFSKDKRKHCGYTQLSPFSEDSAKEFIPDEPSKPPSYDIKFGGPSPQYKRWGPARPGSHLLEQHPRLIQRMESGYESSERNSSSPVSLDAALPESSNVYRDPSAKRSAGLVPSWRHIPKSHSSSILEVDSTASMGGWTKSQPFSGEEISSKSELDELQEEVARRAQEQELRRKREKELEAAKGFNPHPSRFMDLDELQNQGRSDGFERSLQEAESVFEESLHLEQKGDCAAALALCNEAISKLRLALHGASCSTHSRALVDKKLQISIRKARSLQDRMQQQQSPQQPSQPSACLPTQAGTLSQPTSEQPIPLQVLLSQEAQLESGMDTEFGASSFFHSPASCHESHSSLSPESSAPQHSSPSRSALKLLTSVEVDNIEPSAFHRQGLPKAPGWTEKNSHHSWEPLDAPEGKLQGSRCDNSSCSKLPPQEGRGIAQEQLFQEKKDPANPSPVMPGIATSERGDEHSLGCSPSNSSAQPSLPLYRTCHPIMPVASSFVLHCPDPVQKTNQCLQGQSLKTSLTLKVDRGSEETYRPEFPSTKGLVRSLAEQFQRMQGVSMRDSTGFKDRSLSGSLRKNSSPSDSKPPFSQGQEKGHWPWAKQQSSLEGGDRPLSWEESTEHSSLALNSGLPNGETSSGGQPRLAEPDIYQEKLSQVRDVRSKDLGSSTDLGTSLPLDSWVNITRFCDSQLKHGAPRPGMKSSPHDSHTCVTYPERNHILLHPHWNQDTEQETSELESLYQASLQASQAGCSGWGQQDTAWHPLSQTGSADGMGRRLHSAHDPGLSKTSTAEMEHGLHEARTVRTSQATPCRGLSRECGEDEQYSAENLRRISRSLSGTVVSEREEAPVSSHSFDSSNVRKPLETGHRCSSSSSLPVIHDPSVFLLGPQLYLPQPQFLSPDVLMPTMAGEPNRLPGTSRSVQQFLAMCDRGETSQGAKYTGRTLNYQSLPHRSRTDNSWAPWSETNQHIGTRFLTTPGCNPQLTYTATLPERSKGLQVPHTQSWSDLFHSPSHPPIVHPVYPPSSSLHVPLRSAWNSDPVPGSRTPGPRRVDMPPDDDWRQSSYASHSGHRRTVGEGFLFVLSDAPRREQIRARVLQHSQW
Chain of USP46 (P62068 whole entry): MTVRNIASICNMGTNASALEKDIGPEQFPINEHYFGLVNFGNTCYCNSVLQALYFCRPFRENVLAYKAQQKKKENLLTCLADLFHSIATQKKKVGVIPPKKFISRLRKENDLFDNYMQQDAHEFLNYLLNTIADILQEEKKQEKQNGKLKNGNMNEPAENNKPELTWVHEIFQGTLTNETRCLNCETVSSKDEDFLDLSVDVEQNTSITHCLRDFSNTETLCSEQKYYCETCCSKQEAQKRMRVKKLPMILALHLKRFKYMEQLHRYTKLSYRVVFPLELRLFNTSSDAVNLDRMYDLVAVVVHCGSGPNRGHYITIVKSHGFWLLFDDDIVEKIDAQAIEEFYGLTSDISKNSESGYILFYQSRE
Chain of USP7 (Q93009 whole entry, looked up): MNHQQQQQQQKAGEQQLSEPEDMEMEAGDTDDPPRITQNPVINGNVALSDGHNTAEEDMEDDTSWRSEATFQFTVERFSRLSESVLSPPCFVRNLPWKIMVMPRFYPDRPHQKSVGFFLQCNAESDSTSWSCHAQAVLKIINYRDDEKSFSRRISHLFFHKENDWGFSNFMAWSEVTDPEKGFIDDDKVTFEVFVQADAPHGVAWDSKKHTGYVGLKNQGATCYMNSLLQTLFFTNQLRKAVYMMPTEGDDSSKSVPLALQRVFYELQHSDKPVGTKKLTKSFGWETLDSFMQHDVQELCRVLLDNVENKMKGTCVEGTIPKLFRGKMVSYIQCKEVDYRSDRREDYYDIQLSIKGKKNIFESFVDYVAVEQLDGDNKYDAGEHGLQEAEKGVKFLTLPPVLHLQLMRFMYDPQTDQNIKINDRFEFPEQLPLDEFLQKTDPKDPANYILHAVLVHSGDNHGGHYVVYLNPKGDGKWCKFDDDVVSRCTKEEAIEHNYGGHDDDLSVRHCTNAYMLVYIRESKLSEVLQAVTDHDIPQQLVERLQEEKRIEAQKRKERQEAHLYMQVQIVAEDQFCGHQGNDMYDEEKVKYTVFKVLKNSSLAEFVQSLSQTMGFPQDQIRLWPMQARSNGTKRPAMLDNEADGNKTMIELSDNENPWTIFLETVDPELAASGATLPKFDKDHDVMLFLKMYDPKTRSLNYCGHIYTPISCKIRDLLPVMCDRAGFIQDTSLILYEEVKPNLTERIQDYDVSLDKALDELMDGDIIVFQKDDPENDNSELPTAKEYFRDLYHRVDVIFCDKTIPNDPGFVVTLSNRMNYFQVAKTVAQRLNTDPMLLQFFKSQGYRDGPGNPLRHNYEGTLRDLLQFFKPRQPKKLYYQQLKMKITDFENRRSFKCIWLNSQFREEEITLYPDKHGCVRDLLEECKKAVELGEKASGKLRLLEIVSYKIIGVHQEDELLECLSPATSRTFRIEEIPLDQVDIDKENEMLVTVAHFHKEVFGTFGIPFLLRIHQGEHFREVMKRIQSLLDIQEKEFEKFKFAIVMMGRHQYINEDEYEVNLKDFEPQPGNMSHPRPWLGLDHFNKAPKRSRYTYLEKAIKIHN

Cc1cccnc1NC(=O)C1CCN(C(=O)CCl)CC1.Cl
inactive: USP42 -0.427 | USP46 -0.0664 | USP47 -0.337 | USP48 -0.172 | USP5 -0.0361 | USP54 0.628 | USP7 -0.121 | USP8 -0.221
